Source: PubChem BioAssay
An excerpt weighted towards active compounds, which were near 2.4% of everything screened.
UHRF1 binding – UHRF1 methyl-DNA binding inhibition. hit rate 0.75% among 370,000. inhibition, % at 4.4 µM. UHRF1 binding to methylated oligo, TR-FRET; in the data active = inhibition above about 21%;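 also: UHRF1 SRA domain binding a hemimethylated CpG hairpin DNA probe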
LEDGF integ inh – blocks HIV-1 LEDGF/p75-dependent DNA integration | TR-FRET IN-LEDGF/p75 DNA integration, Eu/Cy5 | inhibition, % at 3.7 µM | hit rate 0.64% among 370,000 | AID 743269;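 active = inhibition above the screen-wide mean plus 3 SD, cut at about 13% in these data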;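 also: signal is the Cy5 over europium emission ratio at 671 and 618 nm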
PLC-gamma1 inh – PLC-gamma1 (human) inhibition, primary screen. inhibition, % at 12.2 µM. AID 720700. purified PLC-gamma1, fluorogenic substrate, fluorescence. hit rate 0.84% among 370,000; in the data active = inhibition above about 9.5%
PLC-beta3 inh – blocks human PLC-beta3 enzyme activity; Q01970; Purified PLC-beta3, fluorogenic substrate, fluorescence; inhibition, % at 12.2 µM; hit rate 0.18% among 370,000
MBD2 inh – MBD2-methylated oligo binding inhibition; TR-FRET, MBD2 binding to methylated oligonucleotide; inhibition, % at 4.4 µM; hit rate 0.31% among 370,000; AID 686964; in the data active = inhibition above about 13%
Target sequence (Q9UBB5 whole entry, looked up): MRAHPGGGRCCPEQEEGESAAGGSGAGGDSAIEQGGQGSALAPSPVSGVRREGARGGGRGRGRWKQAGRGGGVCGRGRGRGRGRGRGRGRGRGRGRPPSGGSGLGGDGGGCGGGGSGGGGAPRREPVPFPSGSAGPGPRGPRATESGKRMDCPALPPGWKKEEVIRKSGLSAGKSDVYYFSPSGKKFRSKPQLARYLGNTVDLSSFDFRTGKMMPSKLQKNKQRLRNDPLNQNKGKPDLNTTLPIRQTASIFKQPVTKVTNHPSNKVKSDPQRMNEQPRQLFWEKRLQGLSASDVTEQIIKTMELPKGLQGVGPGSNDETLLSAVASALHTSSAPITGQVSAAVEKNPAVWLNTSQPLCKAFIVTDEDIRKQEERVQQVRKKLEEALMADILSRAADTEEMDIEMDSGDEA
UHRF1 DNA bind – inhibits human UHRF1 binding to methylated oligonucleotide, MBD2 counter-screen. TR-FRET. shares compounds with MBD2 inh. inhibition, % at 4.4 µM. hit rate 25% among 1,000; in the data active = inhibition above about 21%;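 also: UHRF1 SRA domain binding a labeled hemimethylated CpG hairpin DNA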
MBD2 DBD conf – MBD2-DBD methyl-DNA binding inhibition, TR-FRET confirmation. shares compounds with MBD2 inh. TR-FRET MBD2-DBD binding to methylated oligonucleotide. inhibition, % at 4.4 µM. hit rate 26% among 1,000. AID 720531; in the data active = inhibition above about 14%
PLCgamma1 ctr – PLC-gamma1 inhibition, counter-screen for PLC-beta3 hits; hit rate 3.1% among 3,300; purified PLC-gamma1, fluorogenic substrate, fluorescence; shares compounds with PLC-gamma1 inh; inhibition, % at 12.3 µM; AID 743258; in the data active = inhibition above about 9.5%
PLCbeta3 conf – human PLC-beta3 inhibition, confirmation; hit rate 1% among 3,300; shares compounds with PLC-gamma1 inh; inhibition, % at 12.3 µM; purified PLC-beta3, fluorogenic substrate fluorescence
IN multimer act – HIV-1 integrase multimerization activation, counter-screen | shares compounds with LEDGF integ inh | hit rate 17% among 2,000 | TR-FRET HIV-1 integrase multimerization, biochemical | activation, % at 7.7 µM | AID 1053131; in the data active = activation above about 8.9%
TR-FRET interf – optically interferes with TR-FRET readout in LEDGF counter-screen; shares compounds with LEDGF integ inh; TR-FRET optical interference counterscreen, HIV-1 IN multimerization; inhibition, % at 7.7 µM; 2,000 tested, under 10 active;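 active = inhibition above the mean over all tested compounds plus 3 SD, which no compound reached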
LEDGF integ conf – LEDGF/p75-dependent HIV-1 integration inhibition, confirmation. shares compounds with LEDGF integ inh. TR-FRET LEDGF/p75-dependent HIV-1 integration, biochemical. inhibition, % at 3.7 µM. hit rate 36% among 2,000; in the data active = inhibition above about 14%
Numbers stand for hits; . = inactive; / = no result given. Rule as the data show it, unless noted: active = inhibition above about 11%; inactive = the rest.

SMILES	UHRF1 binding	LEDGF integ inh	PLC-gamma1 inh	PLC-beta3 inh	MBD2 inh	UHRF1 DNA bind	MBD2 DBD conf	PLCgamma1 ctr	PLCbeta3 conf	others
CC(C)C[C@@H](CN1CCC[C@H]1CN1C(=O)C(=O)NC[C@@H]1Cc1ccc(O)cc1)N1C[C@H](Cc2ccccc2)N(CC2CCCCC2)C(=O)C1=O	25.4	.	10.0	.	17.1	.	.	.	.
CCN(C[C@H]1[C@@H](c2ccc(C3=CCCC3)cc2)[C@H](CO)N1c1nc(C)c(C)s1)S(=O)(=O)c1ccccc1[N+](=O)[O-]	.	.	.	.	.	/	/	/	/
CC(Sc1nc2sc3c(c2c(=O)n1-c1ccccc1)CCCC3)C(=O)O (stereo not drawn)	.	.	.	.	.	/	/	/	/
CC(C)(C)c1ccc(-c2nnc(SCC3CCCCO3)n2-c2ccc(Cl)cc2)cc1 (stereo not drawn)	.	.	.	.	.	/	/	/	/
O=c1c(O)cccc2cc(O)c(O)c(O)c12	93.7	88.3	46.1	.	86.9	94.5	91.0	30.4	.
COc1ccc(NC(=S)Nc2ccc(C)c(Cl)c2)cc1OC	.	.	.	.	.	/	/	/	/
CC(=O)c1cc(-c2ccc(F)cc2)n(CCC(=O)NC(C)(C)C)c1C	83.2	14.6	21.4	.	36.0	.	.	.	.
O=C1NC(=S)S/C1=C\C=C\c1ccc([N+](=O)[O-])o1	94.5	81.4	59.6	.	74.2	90.4	47.4	32.5	.
O=C1CN(C(=O)c2ccccc2F)C(c2ccc(F)cc2)c2cc(Br)ccc2N1 (stereo not drawn)	.	.	.	.	.	/	/	/	/
O=C(N/C=C/c1ccco1)OCc1ccccc1	23.6	36.0	.	.	15.3	26.0	26.6	/	/	IN multimer act=31.1;TR-FRET interf=.;LEDGF integ conf=36.4
C=C(C)C(=O)Nc1cccc(C2=NOC3(C2)C[C@@H](C(N)=O)N(C(=O)c2cc([N+](=O)[O-])cc([N+](=O)[O-])c2C)C3)c1 (stereo partly drawn)	33.6	.	10.0	.	17.9	24.1	.	.	.
C=CC[C@@H](CC(=O)N(CCO)Cc1ccccc1)C(=O)N[C@@H](C)COC(=O)[C@@H](CC=C)CC(=O)OC(C)(C)C	27.4	.	11.2	.	17.1	.	.	.	.
CC(=O)NC(Cc1ccc2c(c1)OCO2)C(=O)N1CCCC1 (stereo not drawn)	.	.	.	.	.	/	/	/	/
O=C(NC1CCCCN(Cc2cccc(Cl)c2)C1=O)c1cccc([N+](=O)[O-])c1 (stereo not drawn)	.	.	.	.	.	/	/	/	/
CC(C)(C)Nc1scc(-c2ccccc2)[n+]1-c1ccccc1	.	.	9.7	.	18.0	.	.	.	.
CC1Cc2ccccc2N1S(=O)(=O)c1ccc2c(c1)n(C)c(=O)c(=O)n2C (stereo not drawn)	.	.	9.6	.	13.6	.	.	.	.
CCOc1ccccc1C(=O)Nc1ccc(C(=O)NCC2COc3ccccc3O2)cc1 (stereo not drawn)	.	.	.	.	.	/	/	/	/
Cc1cc(C)c(C(=O)OCCNC(=O)c2cccnc2)cc1C	.	.	.	.	.	/	/	/	/
O=C(Nc1ccc(Br)cc1)C1Cc2ccccc2O/C1=N\O (stereo not drawn)	.	.	.	.	.	/	/	/	/
